From ChEMBL document CHEMBL1961873, “Compounds: GSK PKIS; Assays: Nanosyn kinase panel” (2012) come the findings set out here.

The structures appear in SMILES notation.

Assay [1] deals with Leukocyte tyrosine kinase receptor (Homo sapiens) (UniProt P29376). The settings on record: at 1 µM.
Assay [2] concerns the target Tyrosine-protein kinase Lyn (Homo sapiens) (UniProt P07948). The note with it: at 0.1 µM.
The target is the same in assay [3]. The settings on record: at 1 µM.
For assay [4] the target is unchanged. The settings on record: at 0.1 µM. This is another data set of the same source.
Assay [5] has the same target. The note with it: at 1 µM. The source holds these as a separate data set.
For assay [6], the target named is T1, Tyrosine-protein kinase Mer (Homo sapiens) (UniProt Q12866).
T1 sequence (whole entry): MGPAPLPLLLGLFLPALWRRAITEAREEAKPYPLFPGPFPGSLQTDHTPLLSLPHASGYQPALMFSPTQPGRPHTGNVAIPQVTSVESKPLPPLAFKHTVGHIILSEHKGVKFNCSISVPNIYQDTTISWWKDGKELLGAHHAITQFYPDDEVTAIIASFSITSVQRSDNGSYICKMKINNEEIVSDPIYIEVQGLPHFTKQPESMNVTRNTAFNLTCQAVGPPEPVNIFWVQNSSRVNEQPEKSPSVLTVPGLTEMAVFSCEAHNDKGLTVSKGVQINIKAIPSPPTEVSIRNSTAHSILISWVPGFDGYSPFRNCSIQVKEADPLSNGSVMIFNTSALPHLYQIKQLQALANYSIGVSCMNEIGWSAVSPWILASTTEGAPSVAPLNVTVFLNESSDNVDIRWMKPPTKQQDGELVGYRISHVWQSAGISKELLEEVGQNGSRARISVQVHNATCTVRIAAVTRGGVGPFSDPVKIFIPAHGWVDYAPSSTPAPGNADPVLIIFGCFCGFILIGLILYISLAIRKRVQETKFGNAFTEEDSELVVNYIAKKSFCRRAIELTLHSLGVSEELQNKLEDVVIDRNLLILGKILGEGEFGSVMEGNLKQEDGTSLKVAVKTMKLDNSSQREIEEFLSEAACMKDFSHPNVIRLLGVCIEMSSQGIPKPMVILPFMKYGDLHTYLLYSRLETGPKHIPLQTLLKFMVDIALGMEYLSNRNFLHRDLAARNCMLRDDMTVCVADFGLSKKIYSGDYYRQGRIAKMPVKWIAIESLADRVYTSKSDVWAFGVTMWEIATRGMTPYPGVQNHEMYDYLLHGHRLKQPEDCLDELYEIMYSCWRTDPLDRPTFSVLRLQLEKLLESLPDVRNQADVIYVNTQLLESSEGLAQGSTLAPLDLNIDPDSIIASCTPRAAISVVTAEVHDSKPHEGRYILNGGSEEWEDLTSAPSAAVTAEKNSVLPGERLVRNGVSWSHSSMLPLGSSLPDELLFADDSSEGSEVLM
The settings on record: at 0.1 µM.

The target of assay [7] is T1, Tyrosine-protein kinase Mer (Homo sapiens). The note with it: at 1 µM.
Assay [8] deals with Hepatocyte growth factor receptor (Homo sapiens) (UniProt P08581). The note with it: at 0.1 µM.
For assay [9] the target is unchanged. The settings on record: at 1 µM.
Assay [10] deals with T2, Muscle, skeletal receptor tyrosine-protein kinase (Homo sapiens) (UniProt O15146).
T2 sequence (whole entry): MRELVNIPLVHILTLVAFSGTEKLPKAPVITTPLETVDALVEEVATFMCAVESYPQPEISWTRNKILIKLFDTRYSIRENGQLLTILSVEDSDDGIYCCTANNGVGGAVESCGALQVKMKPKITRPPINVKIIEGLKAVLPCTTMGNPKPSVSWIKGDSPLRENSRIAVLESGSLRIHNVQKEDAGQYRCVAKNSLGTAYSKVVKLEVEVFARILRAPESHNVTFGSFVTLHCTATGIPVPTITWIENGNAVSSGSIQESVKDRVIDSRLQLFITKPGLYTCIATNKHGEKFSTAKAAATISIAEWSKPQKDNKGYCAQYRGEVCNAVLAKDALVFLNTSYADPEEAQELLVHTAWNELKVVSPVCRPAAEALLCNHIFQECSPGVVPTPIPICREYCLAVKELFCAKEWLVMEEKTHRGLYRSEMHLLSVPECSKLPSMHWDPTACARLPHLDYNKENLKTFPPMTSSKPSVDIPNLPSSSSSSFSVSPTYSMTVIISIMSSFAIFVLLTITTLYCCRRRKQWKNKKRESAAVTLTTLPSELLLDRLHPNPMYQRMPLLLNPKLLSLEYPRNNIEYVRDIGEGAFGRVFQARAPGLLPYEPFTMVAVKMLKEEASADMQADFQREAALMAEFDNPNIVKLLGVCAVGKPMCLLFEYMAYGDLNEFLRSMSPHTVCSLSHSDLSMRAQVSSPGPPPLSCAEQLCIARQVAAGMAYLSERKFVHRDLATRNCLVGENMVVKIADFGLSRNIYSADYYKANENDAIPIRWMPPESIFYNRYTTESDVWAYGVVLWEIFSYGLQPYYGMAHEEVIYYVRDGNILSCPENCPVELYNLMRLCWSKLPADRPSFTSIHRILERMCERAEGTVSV
The settings on record: at 0.1 µM.

The target of assay [11] is T2, Muscle, skeletal receptor tyrosine-protein kinase (Homo sapiens). The note with it: at 1 µM.
Assay [12] deals with Platelet-derived growth factor receptor alpha (Homo sapiens) (UniProt P16234). The note with it: at 0.1 µM.
Platelet-derived growth factor receptor alpha (Homo sapiens), sequence (P16234 whole entry): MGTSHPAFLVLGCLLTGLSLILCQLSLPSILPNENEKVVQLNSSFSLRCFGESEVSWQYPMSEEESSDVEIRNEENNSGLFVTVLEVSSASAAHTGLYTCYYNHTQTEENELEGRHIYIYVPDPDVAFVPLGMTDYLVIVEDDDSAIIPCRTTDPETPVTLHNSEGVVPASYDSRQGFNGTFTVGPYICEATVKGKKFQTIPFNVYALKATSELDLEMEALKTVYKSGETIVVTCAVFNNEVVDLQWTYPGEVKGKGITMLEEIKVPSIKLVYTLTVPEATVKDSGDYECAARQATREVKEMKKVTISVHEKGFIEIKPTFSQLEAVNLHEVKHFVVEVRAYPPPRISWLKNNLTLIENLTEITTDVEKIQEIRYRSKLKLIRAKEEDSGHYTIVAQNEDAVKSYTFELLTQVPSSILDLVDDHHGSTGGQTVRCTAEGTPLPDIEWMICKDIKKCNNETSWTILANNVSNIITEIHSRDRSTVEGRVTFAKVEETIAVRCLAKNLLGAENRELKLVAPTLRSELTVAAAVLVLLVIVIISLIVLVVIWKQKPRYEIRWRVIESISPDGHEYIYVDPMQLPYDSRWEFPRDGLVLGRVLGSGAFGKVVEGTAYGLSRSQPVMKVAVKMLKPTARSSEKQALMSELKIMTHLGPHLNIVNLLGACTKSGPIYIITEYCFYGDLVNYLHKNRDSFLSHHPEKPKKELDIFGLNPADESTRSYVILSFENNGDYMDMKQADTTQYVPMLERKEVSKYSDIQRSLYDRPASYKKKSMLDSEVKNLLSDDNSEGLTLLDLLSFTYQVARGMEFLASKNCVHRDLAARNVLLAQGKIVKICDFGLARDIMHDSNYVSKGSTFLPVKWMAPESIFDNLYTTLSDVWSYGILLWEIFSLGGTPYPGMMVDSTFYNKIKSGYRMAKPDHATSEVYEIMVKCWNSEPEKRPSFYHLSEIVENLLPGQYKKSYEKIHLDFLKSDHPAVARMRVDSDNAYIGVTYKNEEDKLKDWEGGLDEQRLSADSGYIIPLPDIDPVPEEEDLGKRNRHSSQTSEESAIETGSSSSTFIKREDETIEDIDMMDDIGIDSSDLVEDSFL
Assay [13] has the same target. The settings on record: at 1 µM.
The subject of assay [14] is Platelet-derived growth factor receptor alpha (Homo sapiens), P16234 [D842V]. The note with it: at 0.1 µM.
For assay [15] the test system is unchanged. The note with it: at 1 µM.
In assay [16] the test system is Platelet-derived growth factor receptor alpha (Homo sapiens), P16234 [T674I]. The settings on record: at 0.1 µM.
Platelet-derived growth factor receptor alpha (Homo sapiens), P16234 [T674I], sequence (P16234 whole entry T674I): as the sequence (P16234 whole entry) above, with T674I counted along it
Assay [17] has the same test system. The settings on record: at 1 µM.
The test system of assay [18] is Platelet-derived growth factor receptor alpha (Homo sapiens), P16234 [V561D]. The settings on record: at 0.1 µM.
Platelet-derived growth factor receptor alpha (Homo sapiens), P16234 [V561D], sequence (P16234 whole entry V561D): as the sequence (P16234 whole entry) above, with V561D counted along it
Assay [19] has the same test system. The settings on record: at 1 µM.
The target of assay [20] is Platelet-derived growth factor receptor beta (Homo sapiens) (UniProt P09619). The note with it: at 0.1 µM.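 Note: reported value is the mean percent inhibition of the kinase.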

Platelet-derived growth factor receptor alpha (Homo sapiens), P16234 [D842V], sequence (P16234 whole entry D842V): as the sequence (P16234 whole entry) above, with D842V counted along it
Tyrosine-protein kinase Lyn (Homo sapiens), sequence (P07948 2-512 limits assumed): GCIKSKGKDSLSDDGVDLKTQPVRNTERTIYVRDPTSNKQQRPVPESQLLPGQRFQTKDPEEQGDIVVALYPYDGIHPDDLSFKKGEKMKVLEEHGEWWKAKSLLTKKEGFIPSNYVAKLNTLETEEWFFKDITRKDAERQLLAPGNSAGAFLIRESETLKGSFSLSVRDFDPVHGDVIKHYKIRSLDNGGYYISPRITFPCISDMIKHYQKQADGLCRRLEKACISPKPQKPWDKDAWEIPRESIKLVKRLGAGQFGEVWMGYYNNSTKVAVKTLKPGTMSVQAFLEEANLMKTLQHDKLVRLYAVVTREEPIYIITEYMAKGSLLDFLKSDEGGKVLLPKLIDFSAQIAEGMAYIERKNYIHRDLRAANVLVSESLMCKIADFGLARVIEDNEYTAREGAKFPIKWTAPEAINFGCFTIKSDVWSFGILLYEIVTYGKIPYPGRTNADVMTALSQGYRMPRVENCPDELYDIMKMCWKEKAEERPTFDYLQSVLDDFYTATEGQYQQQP

For the compound `COc1ccc(-c2nn3ncccc3c2-c2ccnc(Nc3cccc(C(F)(F)F)c3)n2)cc1`, the inhibition in assay [1] turned out to be 2.59%; in [2], 4.45%; in [3] it was 12.7%; in assay [4] it was 3.78%; in assay [5], 10.3%; in [6] it was 1.45%. The inhibition in assay [7] was determined as 3.23%; in assay [8], 6.61%; in assay [9] it was 12.1%; in [10], 2.37%; in assay [11], 1.14%; in assay [12] it was 1%. The inhibition in [13] was determined as 5.9%; in [14], 1.64%; in [15], 3.19%; in assay [16], 2.26%; in [17] it was 5.13%; in assay [18], 1.12%. Also, the inhibition was 5.31% in [19] and -0.23% in [20].

Consider `Cc1ccc(NC(=O)CC2CC2)cc1-c1ccc(C(=O)NCC2CC2)cc1`, for which the inhibition in assay [1] worked out at 4.25%; in assay [2] it was 6.32%; in assay [3], 7.19%; in assay [4], 4.03%; in [5] it was 6.24%; in assay [6] it was 0.96%. Besides, the inhibition was 1.85% in assay [7]; 7.51% in assay [8]; 9% in [9]; 2.1% in assay [10]; 5.33% in [11]; 8.04% in assay [12]. In addition, the inhibition in assay [13] is 13.8%; in [14], 2.79%; in assay [15], 4.37%; in [16], 3.52%; in [17], 9.3%; in [18], 4.68%. Further, the inhibition stood at 5.09% in assay [19] and 4.05% in assay [20].

Consider `NC(=O)c1cccc(Nc2nccc(Nc3cccc(F)c3)n2)c1`, for which the inhibition in assay [1] stood at 6.92%; in [2] it was 3.6%; in assay [3] it was 36.1%; in assay [4], 2.42%; in [5], 30.6%; in assay [6], 0.08%. Further, the inhibition in [7] is 4.99%; in assay [8] it was 7.98%; in assay [9] it was 9.64%; in assay [10], 0.8%; in assay [11], 7.74%; in [12] it was 7.13%. Further, the inhibition in assay [13] turned out to be 43.4%; in assay [14] it was 1.84%; in assay [15] it was 33.6%; in assay [16], 0.83%; in assay [17], 5.92%; in assay [18] it was 6.64%. In addition, the inhibition came out at 46% in assay [19] and 11.5% in [20].

On to `[O-][S+]1CCN(Cc2ccc(-c3ccc4ncnc(Nc5ccc(OCc6ccccc6)c(Cl)c5)c4c3)o2)CC1`, for which the inhibition was 7.75% in [1]; 1.18% in assay [2]; 6.07% in assay [3]; -1.3% in assay [4]; 3.42% in [5]; 7.08% in assay [6]. Moreover, the inhibition was determined as 48.2% in assay [7]; 3.11% in [8]; 5.04% in assay [9]; 1.43% in assay [10]; 1.01% in assay [11]; 6.03% in [12]. Besides, the inhibition in assay [13] was 11.8%; in assay [14], 0.45%; in assay [15] it was 1.95%; in assay [16], 3.64%; in assay [17] it was 7.9%; in assay [18] it was 3.07%. Also, the inhibition in assay [19] is 6.09%; in assay [20], 3.07%.

For the compound `NC(=O)c1sc(-n2cnc3ccccc32)cc1OCc1ccccc1Br`, the inhibition in assay [1] turned out to be 6.11%; in [2] it was 4.01%; in assay [3], 6.01%; in assay [4], 1.96%; in assay [5] it was 3.34%; in assay [6] it was 1.26%. Besides, the inhibition in assay [7] amounted to 2.98%; in assay [8], 3.2%; in assay [9], 6.5%; in assay [10], 3.93%; in [11], 7.28%; in assay [12] it was 6.48%. In addition, the inhibition in assay [13] stood at 15.4%; in [14] it was 4.15%; in [15] it was 6.85%; in assay [16], 2.52%; in [17], 5.25%; in assay [18], 5.2%. The values for the inhibition in assay [19] and in [20] were 9.55% and 4.3%, respectively.

Consider `Cc1cc(-c2ccccn2)cc(C)c1/C=C/c1cncc(-c2nn[nH]n2)c1`, for which the inhibition is 4.93% in assay [1]; 3.33% in [2]; 14% in [3]; 0.35% in assay [4]; 9.56% in assay [5]; -0.39% in [6]. Moreover, the inhibition in [7] is 3.73%; in [8], 2.88%; in [9] it was 4.32%; in assay [10], 3.02%; in assay [11], 5.02%; in [12], 4.62%. Moreover, the inhibition is 15.4% in assay [13]; -0.56% in assay [14]; 2.51% in assay [15]; 4.3% in assay [16]; 8.72% in [17]; 3.13% in assay [18]. For the same compound, the inhibition in assay [19] was determined as 7.97%; in [20] it was 4.53%.

As for `COc1cc(/C=N/Nc2ncnc3c2cnn3C(C)C)ccc1O`, the inhibition in assay [1] was determined as 3.76%; in [2], 15.2%; in assay [3], 58.5%; in assay [4], 11.2%; in [5], 52.7%; in assay [6] it was 3.4%. In addition, the inhibition in [7] was found to be 20.7%; in assay [8] it was 4.44%; in [9], 5.86%; in [10] it was 11.6%; in [11], 53.2%; in [12], 17.4%. In addition, the inhibition in assay [13] worked out at 64.7%; in assay [14], 13.3%; in assay [15] it was 61.1%; in assay [16], 3.82%; in assay [17] it was 4.12%; in assay [18], 12.3%. The inhibition in assay [19] turned out to be 54.8%; in [20], 8.52%.

As a reminder, the inhibition is the change of the read-out against control, counted positive when it falls.
